# Experimental data taken from PubChem BioAssay (EPA / NIEHS).
# Calls of active or inactive are those of the source. How the source made its calls: active means hit-call score of the fitted dose curve at least 0.9, where 1 is the maximum; inactive means score below 0.9. Peptide text beside a SMILES is read from it.
# Test: ATG_M_61_CIS: Attagene CIS-FACTORIAL HepG2 Assay for M61 Transcription Factor (Internal Marker) (AID 2282937)
# Conditions: HepG2 Attagene CIS-FACTORIAL M61 internal marker reporter; actives raise or lower the signal
# Method in brief: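 Background-control endpoint: HepG2 cells with cis-regulated reporter constructs, 24 h exposure, reporter mRNA detected via fluorescent primer extension and capillary electrophoresis; values from bidirectional fitting with DMSO baseline.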
row,Compound,outcome
1,O=S(=O)(O)c1ccc(N=Nc2c(O)ccc3ccccc23)cc1,inactive
2,Cc1ccc(C)c(OCCCC(C)(C)C(=O)O)c1,inactive
3,COc1ccc(C(=O)/C(Br)=C\C(=O)O)cc1,inactive
4,C/C=C/C=C/CCCCCCCO,inactive
5,CCCC=C(C=O)CC,inactive
6,CCc1cccc(C)c1N,inactive
7,CCCCCCCCCCCCC,inactive
8,COCC(=O)O,inactive
9,CCCC1CCCC(=O)O1 (stereo unspecified),inactive
10,C[Si](C)(C)N[Si](C)(C)C,inactive
11,CCCC(CC)c1ccccc1 (stereo unspecified),inactive
12,CC(=O)OC1CCCCC1,inactive
13,CCCCCC(=O)OCC,inactive
14,CC1CC(=O)CC(C)(C)C1 (stereo unspecified),inactive
15,CC(C)(C)NC(=O)[C@H]1CC[C@H]2[C@@H]3CC[C@H]4NC(=O)C=C[C@]4(C)[C@H]3CC[C@]12C,inactive
16,CCC1(C)C(=O)N(Cl)C(=O)N1Cl (stereo unspecified),inactive

row,Compound,outcome
1,CC/C=C\CCOC(=O)c1ccccc1O,inactive
2,CN1CCN(C)CC1,inactive
3,CC(C)OC(=O)c1ccccc1,inactive
4,COC(=O)[C@H](Cc1ccccc1)NC(=O)[C@@H](N)CC(=O)O (H-Asp-Phe-OMe),inactive
5,C=CCCCCCCCCC=O,inactive
6,c1ccc(-c2nc3ccccc3[nH]2)cc1,inactive
7,CC(=O)/C=C/C1C(C)=CCCC1(C)C (stereo unspecified),inactive
8,CCCCCCCCC(CO)CCCCCC (stereo unspecified),inactive
9,O=C(O)c1ccc2c(c1)C(=O)OC2=O,inactive
10,CC(C)(c1ccccc1)c1ccc(Nc2ccc(C(C)(C)c3ccccc3)cc2)cc1,inactive
11,CCCC(C)C(=O)OCC (stereo unspecified),inactive
12,NC(=O)Nc1ccccc1,inactive
13,CC1=CCC(C(C)C)C=C1 (stereo unspecified),inactive
14,CCN(CC)c1cccc(C)c1,inactive
15,CC(=O)OC/C=C(/C)CCC=C(C)C,inactive
16,O=C(O)c1cc(O)c2ccccc2c1O,inactive

# Test: ATG_EGR_CIS: Attagene CIS-FACTORIAL HepG2 Assay for human Early Growth Response 1 (EGR1) (AID 2282938)
# Conditions: HepG2 Attagene CIS-FACTORIAL EGR reporter mRNA; actives raise or lower the signal
# Method in brief: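 Endpoint derived by bidirectional fitting versus DMSO vehicle. Method: cis-promoter reporter units transfected into HepG2, 24 h dosing, RNA isolation, RT-PCR with 6-FAM primer extension and HpaI digestion, then capillary electrophoresis fluorescence detection.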
Compound,outcome,AC50
O=S(=O)(O)c1ccc(N=Nc2c(O)ccc3ccccc23)cc1,inactive,
CC1(C)[C@@H]2CC[C@@]1(C)C(=O)C2,inactive,
Cc1ccc(C)c(OCCCC(C)(C)C(=O)O)c1,inactive,
COc1ccc(C(=O)/C(Br)=C\C(=O)O)cc1,,68 µM (active)
C/C=C/C=C/CCCCCCCO,,100 µM (active)
CCCCCCCCCCCC(C)=O,inactive,
CC(=O)OCC=C(C)C,inactive,
CCCC=C(C=O)CC,inactive,
CCc1cccc(C)c1N,inactive,
CCCCCCCCCCCCC,inactive,
COCC(=O)O,inactive,
CCC1COC(=O)O1 (stereo unspecified),inactive,
CCCC1CCCC(=O)O1 (stereo unspecified),inactive,
C[Si](C)(C)N[Si](C)(C)C,inactive,
CCCC(CC)c1ccccc1 (stereo unspecified),inactive,
CC(=O)OC1CCCCC1,inactive,
CCCCCC(=O)OCC,inactive,
CC1CC(=O)CC(C)(C)C1 (stereo unspecified),inactive,
CC(C)(C)NC(=O)[C@H]1CC[C@H]2[C@@H]3CC[C@H]4NC(=O)C=C[C@]4(C)[C@H]3CC[C@]12C,inactive,

Compound,outcome,AC50
CCC1(C)C(=O)N(Cl)C(=O)N1Cl (stereo unspecified),,34.5 µM (active)
CC/C=C\CCOC(=O)c1ccccc1O,inactive,
CN1CCN(C)CC1,inactive,
CC(C)OC(=O)c1ccccc1,inactive,
COC(=O)[C@H](Cc1ccccc1)NC(=O)[C@@H](N)CC(=O)O (H-Asp-Phe-OMe),inactive,
C=CCCCCCCCCC=O,inactive,
c1ccc(-c2nc3ccccc3[nH]2)cc1,inactive,
CC(=O)/C=C/C1C(C)=CCCC1(C)C (stereo unspecified),inactive,
C=C(C)C1CC=C(C)CC1 (stereo unspecified),inactive,
CCCCCCCCC(CO)CCCCCC (stereo unspecified),inactive,
O=C(O)c1ccc2c(c1)C(=O)OC2=O,inactive,
CC(C)(c1ccccc1)c1ccc(Nc2ccc(C(C)(C)c3ccccc3)cc2)cc1,inactive,
CCCC(C)C(=O)OCC (stereo unspecified),inactive,
NC(=O)Nc1ccccc1,inactive,
CC1=CCC(C(C)C)C=C1 (stereo unspecified),inactive,
CCN(CC)c1cccc(C)c1,inactive,
CC(=O)OC/C=C(/C)CCC=C(C)C,inactive,
O=C(O)c1cc(O)c2ccccc2c1O,inactive,

# Test: ATG_M_19_CIS: Attagene CIS-FACTORIAL HepG2 Assay for M19 Transcription Factor (Internal Marker) (AID 2282939)
# Conditions: HepG2 Attagene CIS-FACTORIAL M19 internal marker reporter; actives raise or lower the signal
# Method in brief: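 Transfect HepG2 with MRTU reporter library → dose chemical, 24 h → isolate total RNA, reverse-transcribe with oligo(dT) → PCR, 6-FAM label, HpaI cut (2 h, 37 C) → capillary electrophoresis. Bidirectional fit vs DMSO.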
row,Compound,outcome
1,O=S(=O)(O)c1ccc(N=Nc2c(O)ccc3ccccc23)cc1,inactive
2,CC1(C)[C@@H]2CC[C@@]1(C)C(=O)C2,inactive
3,Cc1ccc(C)c(OCCCC(C)(C)C(=O)O)c1,inactive
4,COc1ccc(C(=O)/C(Br)=C\C(=O)O)cc1,inactive
5,C/C=C/C=C/CCCCCCCO,inactive
6,CCCCCCCCCCCC(C)=O,inactive
7,CC(=O)OCC=C(C)C,inactive
8,CCCC=C(C=O)CC,inactive
9,CCc1cccc(C)c1N,inactive
10,CCCCCCCCCCCCC,inactive
11,COCC(=O)O,inactive
12,CCC1COC(=O)O1 (stereo unspecified),inactive
13,CCCC1CCCC(=O)O1 (stereo unspecified),inactive
14,C[Si](C)(C)N[Si](C)(C)C,inactive
15,CCCC(CC)c1ccccc1 (stereo unspecified),inactive
16,CC(=O)OC1CCCCC1,inactive
17,CCCCCC(=O)OCC,inactive
18,CC1CC(=O)CC(C)(C)C1 (stereo unspecified),inactive
19,CC(C)(C)NC(=O)[C@H]1CC[C@H]2[C@@H]3CC[C@H]4NC(=O)C=C[C@]4(C)[C@H]3CC[C@]12C,inactive

row,Compound,outcome
1,CCC1(C)C(=O)N(Cl)C(=O)N1Cl (stereo unspecified),inactive
2,CC/C=C\CCOC(=O)c1ccccc1O,inactive
3,CN1CCN(C)CC1,inactive
4,CC(C)OC(=O)c1ccccc1,inactive
5,COC(=O)[C@H](Cc1ccccc1)NC(=O)[C@@H](N)CC(=O)O (H-Asp-Phe-OMe),inactive
6,C=CCCCCCCCCC=O,inactive
7,c1ccc(-c2nc3ccccc3[nH]2)cc1,inactive
8,CC(=O)/C=C/C1C(C)=CCCC1(C)C (stereo unspecified),inactive
9,C=C(C)C1CC=C(C)CC1 (stereo unspecified),inactive
10,CCCCCCCCC(CO)CCCCCC (stereo unspecified),inactive
11,O=C(O)c1ccc2c(c1)C(=O)OC2=O,inactive
12,CC(C)(c1ccccc1)c1ccc(Nc2ccc(C(C)(C)c3ccccc3)cc2)cc1,inactive
13,CCCC(C)C(=O)OCC (stereo unspecified),inactive
14,NC(=O)Nc1ccccc1,inactive
15,CC1=CCC(C(C)C)C=C1 (stereo unspecified),inactive
16,CCN(CC)c1cccc(C)c1,inactive
17,CC(=O)OC/C=C(/C)CCC=C(C)C,inactive
18,O=C(O)c1cc(O)c2ccccc2c1O,inactive
